Assay results reported in the supplement of paper PMC6609913.
Counter-ions that a name gives are not always drawn. ± gives the standard deviation of the averaged measurements. Whole data set: some 1,300 compounds, median “normalised cell viability” near 1, cut for the lowest 2% near 0.15. Many of the other results were omitted from the sample, so the lowest values are more common in it than they were.

System: V-C8 + BRCA2 (BRCA2-proficient hamster cells)
Test: normalised cell viability (fraction of plate median); higher = more viable cells (less toxic)
Settings: 5 µM
Procedure, shortened: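 In two screens, library drugs at 5 μM were given for 3 days (screen 1) or 6 days (screen 2) to hamster V-C8 cells without BRCA2 and V-C8 cells with BRCA2 restored, seeded 24 h earlier in 96-well plates. A resazurin assay gave the cell viability readout, expressed as modified robust per cent of sample against the plate median, with triplicate wells averaged.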

| Structure (SMILES) | normalised cell viability (treatment time: 3 days) | normalised cell viability (treatment time: 6 days) |
| --- | --- | --- |
| OC(CCCN1CCCCC1)(c1ccccc1)c1ccccc1 [Diphenidol hydrochloride] | 1.08 ± 0.066 | 1.05 ± 0.025 |
| O=C1C(O)=C([C@H]2CC[C@H](c3ccc(Cl)cc3)CC2)C(=O)c2ccccc21 [Atovaquone] | 0.958 ± 0.012 | 0.922 ± 0.04 |
| CC1CNc2c(cccc2S(=O)(=O)N[C@@H](CCCNC(=N)N)C(=O)N2CC[C@@H](C)C[C@@H]2C(=O)O)C1 (some centres undefined) [Argatroban] | 1.203 ± 0.0019 | 1.12 ± 0.14 |
| CC/C(=C(\c1ccccc1)c1ccc(OCCN(C)C)cc1)c1ccccc1 [Tamoxifen citrate] | 0.878 ± 0.054 | 0.88 ± 0.021 |
| COc1ccc(NS(=O)(=O)c2ccc(N)cc2)nn1 [Sulfamethoxypyridazine] | 0.879 ± 0.062 | 0.892 ± 0.069 |
| CN(C/C=C/C#CC(C)(C)C)Cc1cccc2ccccc12 [Terbinafine] | 0.206 ± 0.0049 | 0.339 ± 0.031 |
| CCC(=O)OCC(=O)[C@@]1(OC(=O)CC)[C@@H](C)C[C@H]2[C@@H]3CCC4=CC(=O)C=C[C@]4(C)[C@@]3(Cl)[C@@H](O)C[C@@]21C [Beclomethasone dipropionate] | 1 ± 0.081 | 0.987 ± 0.048 |
| O=C1CC2(CCCC2)CC(=O)N1CCCCN1CCN(c2ncccn2)CC1 [Buspirone hydrochloride] | 0.997 ± 0.038 | 1.083 ± 0.0083 |
| N#Cc1ccc(C2CCCc3cncn32)cc1 (centres undefined) [Fadrozole hydrochloride] | 0.955 ± 0.11 | 0.949 ± 0.078 |
| NS(=O)(=O)c1cc2c(cc1C(F)(F)F)NC(Cc1ccccc1)NS2(=O)=O (centres undefined) [Bendroflumethiazide] | 0.992 ± 0.096 | 1.03 ± 0.032 |
| Nc1ccn([C@@H]2O[C@H](CO)[C@@H](O)C2(F)F)c(=O)n1 [Gemcitabine] | 0.212 ± 0.014 | 0.183 ± 0.0099 |
| Cc1ccc(O)c([C@H](CCN(C(C)C)C(C)C)c2ccccc2)c1 [Tolterodine tartrate] | 1.05 ± 0.062 | 0.965 ± 0.053 |
| CCCCCCCCCCCCCCCC[N+](C)(C)CCN(Cc1ccc(OC)cc1)c1ncccn1 [Thonzonium bromide] | 0.787 ± 0.094 | 0.74 ± 0.19 |
| C[N+](C)(C)CCOC(N)=O [Carbachol] | 0.953 ± 0.043 | 1.01 ± 0.036 |
| Cc1onc(-c2c(F)cccc2Cl)c1C(=O)N[C@@H]1C(=O)N2[C@@H]1SC(C)(C)[C@@H]2C(=O)O [Flucloxacillin sodium] | 1.02 ± 0.065 | 0.984 ± 0.016 |
| C[C@@]1(O)CCOC(=O)C1 [Mevalonic-D, L acid lactone] | 1.09 ± 0.038 | 1.06 ± 0.054 |
| CC[C@@H](CO)NCCN[C@@H](CC)CO [Ethambutol dihydrochloride] | 1.05 ± 0.058 | 1 ± 0.011 |
| CCCN[C@H]1CCc2nc(N)sc2C1 [Pramipexole] | 0.9625 ± 0.0076 | 0.987 ± 0.022 |
| Nc1ccc(S(=O)(=O)Nc2ncccn2)cc1 [Sulfadiazine] | 1.01 ± 0.068 | 1.024 ± 0.0048 |
| CC(=O)CC(c1ccc([N+](=O)[O-])cc1)c1c(O)c2ccccc2oc1=O (centres undefined) [Acenocoumarol] | 0.92 ± 0.023 | 0.979 ± 0.053 |
| CC(=O)OCC(=O)[C@@]12OC(C)(C)O[C@@H]1C[C@H]1[C@@H]3C[C@H](F)C4=CC(=O)C=C[C@]4(C)[C@@]3(F)[C@@H](O)C[C@@]12C [Fluocinonide] | 1.04 ± 0.017 | 1.06 ± 0.04 |

| Structure (SMILES) | normalised cell viability (treatment time: 3 days) | normalised cell viability (treatment time: 6 days) |
| --- | --- | --- |
| C[C@@H]1CCC[C@H](C)N1NC(=O)c1ccc(Cl)c(S(N)(=O)=O)c1 [Clopamide] | 1.22 ± 0.11 | 0.9899 ± 0.0083 |
| CCCCC(CC)CNC(=N)NC(=N)NCCCCCCNC(=N)NC(=N)NCC(CC)CCCC (centres undefined) [Alexidine dihydrochloride] | 0.143 ± 0.002 | 0.149 ± 0.011 |
| CCN(CC)CCOC(=O)C1(c2ccc([N+](=O)[O-])cc2)CCCC1 [Nitrocaramiphen hydrochloride] | 1.06 ± 0.024 | 1.038 ± 0.0056 |
| COc1cc2c(cc1OC)C(=O)C(CC1CCN(Cc3ccccc3)CC1)C2 (centres undefined) [Donepezil hydrochloride] | 1.007 ± 0.0092 | 1.05 ± 0.074 |
| C=C(NC(=O)C(=C)NC(=O)c1csc(C2=N[C@@H]3c4csc(n4)[C@H]4NC(=O)c5csc(n5)[C@H]([C@](C)(O)[C@@H](C)O)NC(=O)[C@H]5CSC(=N5)/C(=C/C)NC(=O)[C@H]([C@@H](C)O)NC(=O)c5csc(n5)[C@]3(CC2)NC(=O)[C@H](C)NC(=O)C(=C)NC(=O)[C@H](C)NC(=O)[C@H]([C@@H](C)CC)N[C@@H]2C=Cc3c([C@H](C)O)cc(nc3[C@H]2O)C(=O)O[C@@H]4C)n1)C(N)=O [Thiostrepton] | 0.135 ± 0.0082 | 0.126 ± 0.013 |
| Cc1nnc(SCC2=C(C(=O)O)N3C(=O)[C@@H](NC(=O)Cn4cnnn4)[C@H]3SC2)s1 [Cefazolin sodium salt] | 1.1 ± 0.034 | 1.01 ± 0.12 |
| NC(=O)c1cc[n+](CC2=C(C(=O)[O-])N3C(=O)[C@@H](NC(=O)[C@@H](c4ccccc4)S(=O)(=O)O)[C@H]3SC2)cc1 [Cefsulodin sodium salt] | 0.981 ± 0.043 | 1.06 ± 0.048 |
| OCC(O)CN1CCN(c2ccccc2)CC1 (racemic) [Dropropizine (R,S)] | 1.07 ± 0.041 | 0.9583 ± 0.0092 |
| Cc1cc(-c2ccccc2)nnc1NCCN1CCOCC1 [Minaprine dihydrochloride] | 1.1 ± 0.02 | 1.03 ± 0.048 |
| Cc1ccnc2c1NC(=O)c1cccnc1N2C1CC1 [Nevirapine] | 1.03 ± 0.087 | 1.05 ± 0.047 |
| CO[C@@]1(NC(=O)CSCC#N)C(=O)N2C(C(=O)O)=C(CSc3nnnn3C)CS[C@@H]21 [Cefmetazole sodium salt] | 0.959 ± 0.029 | 0.98 ± 0.072 |
| Cc1cc2cc3c(C)cc(=O)oc3c(C)c2o1 [Trioxsalen] | 0.991 ± 0.036 | 0.818 ± 0.12 |
| Nc1ccc(S(=O)(=O)Nc2ccnn2-c2ccccc2)cc1 [Sulfaphenazole] | 1.07 ± 0.02 | 1.01 ± 0.041 |
| CN(C)CCOc1ccc(/C(=C(/CCCl)c2ccccc2)c2ccccc2)cc1 [Toremifene] | 0.822 ± 0.058 | 0.891 ± 0.027 |
| C[C@@H]1C[C@H]2[C@@H]3C[C@H](F)C4=CC(=O)C=C[C@]4(C)[C@@]3(Cl)[C@@H](O)C[C@]2(C)[C@H]1C(=O)COC(=O)C(C)(C)C [Clocortolone pivalate] | 1.03 ± 0.27 | 0.899 ± 0.07 |
| CO/N=C(\C(=O)N[C@@H]1C(=O)N2C(C(=O)OC(C)OC(C)=O)=C(COC(N)=O)CS[C@H]12)c1ccco1 (some centres undefined) [Cefuroxime axetil] | 1.01 ± 0.057 | 1.04 ± 0.12 |
| COc1nc(C)nc(Cl)c1NC1=NCCN1 [Moxonidine] | 1.014 ± 0.0037 | 0.9963 ± 0.0028 |
| CC[C@H](C)C(=O)O[C@H]1CCC=C2C=C[C@H](C)[C@H](CC[C@@H]3C[C@@H](O)CC(=O)O3)[C@H]21 [Mevastatin] | 0.246 ± 0.0034 | 0.23 ± 0.011 |
| CCN(CC)CCOc1ccc(C(=C(Cl)c2ccccc2)c2ccccc2)cc1 [Clomiphene citrate (Z,E)] | 0.124 ± 0.0093 | 0.128 ± 0.013 |
| O=C(O)CCC(=O)Nc1ccc(S(=O)(=O)Nc2nccs2)cc1 [Succinylsulfathiazole] | 0.979 ± 0.083 | 1.04 ± 0.04 |
| CCCN(CCC)C(=O)C(CCC(=O)O)NC(=O)c1ccccc1 (centres undefined) [Proglumide] | 0.993 ± 0.11 | 0.986 ± 0.14 |
